Source: PubChem BioAssay AID933 (National Center for Advancing Translational Sciences (NCATS), 2009)
Results filed as inconclusive are left out. Activity calls are given as the source filed them. The call rests on the fitted dose curve; in most records, active means well fitted activation curve with a large enough effect in the signal ratio, with a control signal flat; inconclusive means small, poorly fitted or top-dose-only effect, or a change in a side signal; inactive means flat fitted curve, though single readings scatter; the % refers to the signal ratio.

biological target: Thyrotropin receptor (Homo sapiens) (UniProt P16473); test: Secondary Concentration-Response Assay for Agonists of the Thyroid Stimulating Hormone Receptor: HTRF Activity Detection; conditions: HEK293-TSHR cells, cAMP HTRF ratio, 30 min; series mostly up to 91.7 µM; activation: at the top concentration;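 on activation: HEK 293 cells stably expressing human TSHR with RO 20-1724 phosphodiesterase inhibitor; % of control where 0% means no effect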
Summary of the method: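 Orthogonal confirmation in a separate TSHR-transfected HEK 293 line: cells in medium with 10 % FCS and 100 uM RO 20-1724 got compound for 30 min at room temperature. cAMP was measured by HTRF (d2-cAMP/anti-cAMP antibody), 615/660 nm emission.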
Potency means the concentration at half of the fitted maximal effect.

Chain of Thyrotropin receptor (Homo sapiens) (P16473 whole entry, looked up): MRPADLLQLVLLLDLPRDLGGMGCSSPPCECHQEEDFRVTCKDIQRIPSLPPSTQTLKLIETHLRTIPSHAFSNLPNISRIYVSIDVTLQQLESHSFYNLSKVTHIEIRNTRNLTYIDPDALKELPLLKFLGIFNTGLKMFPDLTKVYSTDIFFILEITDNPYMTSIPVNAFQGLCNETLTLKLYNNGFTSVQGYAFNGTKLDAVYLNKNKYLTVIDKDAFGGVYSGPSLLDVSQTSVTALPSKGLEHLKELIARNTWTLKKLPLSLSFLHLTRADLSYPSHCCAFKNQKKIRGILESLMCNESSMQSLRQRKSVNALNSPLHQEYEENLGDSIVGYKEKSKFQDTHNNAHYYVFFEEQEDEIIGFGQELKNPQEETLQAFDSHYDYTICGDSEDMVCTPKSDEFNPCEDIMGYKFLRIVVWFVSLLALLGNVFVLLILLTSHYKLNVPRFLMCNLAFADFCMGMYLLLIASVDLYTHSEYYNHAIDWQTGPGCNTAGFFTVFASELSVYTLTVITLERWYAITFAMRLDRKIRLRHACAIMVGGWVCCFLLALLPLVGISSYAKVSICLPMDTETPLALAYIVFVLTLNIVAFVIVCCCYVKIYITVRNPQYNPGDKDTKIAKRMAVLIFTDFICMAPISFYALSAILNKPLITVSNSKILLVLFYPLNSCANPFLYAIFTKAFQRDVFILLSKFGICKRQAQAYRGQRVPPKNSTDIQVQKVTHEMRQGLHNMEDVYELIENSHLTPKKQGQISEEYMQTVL

| SMILES | activation | Potency |
| --- | --- | --- |
| O=c1c2ccccc2nc(-c2ccccc2O)n1Cc1ccccc1 | 4.17% (inactive) | – |
| CCOc1ccc(N(CC(=O)NCc2cccs2)S(=O)(=O)c2c(C)noc2C)cc1 | -0.0859% [at 0.00035 µM] (inactive) | – |
| O=C(CN1C(=O)NC2(CCCCC2)C1=O)NCCC1=CCCCC1 | 1.34% [at 0.00035 µM] (inactive) | – |
| COc1cc(C2Nc3ccccc3C(=O)N2c2ccccc2)c(Br)cc1OCC(=O)O (stereo unspecified) | 0.259% (inactive) | – |
| CSc1nc(NC(C)(C)C)nc(Oc2ccc(=O)[nH]n2)n1 | -0.106% [at 0.00035 µM] (inactive) | – |
| COc1cc(C2Nc3ccccc3C(=O)N2c2ccccc2OC)ccc1O (stereo unspecified) | 1.38% (inactive) | – |
| O=C1C2C3CCCC3=C3CCCC3C2C(=O)N1c1cccc(Cl)c1 (stereo unspecified) | 1.67% (inactive) | – |
| COc1ccc(-c2nc3ccccc3c(=O)n2Cc2ccccc2)cc1OCc1ccc(NC(C)=O)cc1 | 2.33% (inactive) | – |
| O=C(COC(=O)C12CC3CC(CC(Cl)(C3)C1)C2)NCc1ccco1 | – | 14.1 µM (active) |
| CCOC(=O)CCc1c(C)nc2c(c(C)nn2C(C)(C)C)c1C | 0.0158% [at 0.00035 µM] (inactive) | – |
| COc1ccc(CN(Cc2ccccc2)C(=O)c2ccc(O)cc2)cc1COc1ccc(NC(C)=O)cc1 | – | 28.2 µM (active) |
| COc1ccc(C2Nc3ccccc3C(=O)N2Cc2ccccc2)cc1Cn1nnc2ccccc21 (stereo unspecified) | 2.1% (inactive) | – |
| O=C1c2ccccc2NC(c2c(Cl)cccc2Cl)N1Cc1ccccc1 (stereo unspecified) | 1.83% (inactive) | – |
| CCOC(=O)c1ccc(NC(=O)c2ccc(CN3CCOCC3)cc2)cc1 | 0.768% [at 0.00035 µM] (inactive) | – |
| CCN(CC)CCN1C(=O)c2ccccc2NC1c1ccccc1F (stereo unspecified) | 1.17% (inactive) | – |
| O=C1c2ccccc2N2C(=O)c3ccccc3C2N1Cc1ccco1 (stereo unspecified) | 1.3% (inactive) | – |
| COc1ccc(C(=O)N(Cc2ccccc2)Cc2cccs2)c(O)c1 | – | 28.2 µM (active) |
| COc1ccc(S(=O)(=O)NCCC(=O)NCc2ccc(F)cc2)cc1 | -0.0801% [at 0.00035 µM] (inactive) | – |

| SMILES | activation | Potency |
| --- | --- | --- |
| COc1ccc(C2Nc3ccccc3C(=O)N2Cc2ccc(Cl)cc2)cc1COc1ccc(NC(C)=O)cc1 (stereo unspecified) | – | 3.16 µM (active) |
| COc1ccc(C2Nc3ccccc3C(=O)N2Cc2ccco2)cc1COc1cccc(NC(C)=O)c1 (stereo unspecified) | 8.92% (inactive) | – |
| CCOC(=O)COc1ccccc1C1Nc2ccccc2C(=O)N1c1cccc(Cl)c1 (stereo unspecified) | 4.3% (inactive) | – |
| O=C(COC(=O)C12CC3CC(CC(Br)(C3)C1)C2)NCc1ccco1 | – | 10 µM (active) |
| COc1ccc(CN(Cc2ccccc2)C(=O)c2ccc(OC)cc2O)cc1 | – | 31.6 µM (active) |
| COc1ccc2c(c1OC)C(=O)N1c3ccccc3C(=O)N(c3ccc(F)cc3)C21 (stereo unspecified) | 0.277% (inactive) | – |
| COc1ccc(O)c(-c2nc3ccccc3c(=O)n2Cc2ccccc2)c1 | 10.9% (inactive) | – |
| CCOc1cc(C(=O)N(C)c2ccccc2)cc(OCC)c1OCC | 1.28% [at 0.00035 µM] (inactive) | – |
| O=C(Nc1ccccn1)NC12CC3CC(CC(C3)C1)C2 | 0.487% [at 0.00035 µM] (inactive) | – |
| Cc1cc(C)n(S(=O)(=O)c2cc(C(=O)O)c(Cl)cc2Cl)n1 | -0.754% [at 0.00035 µM] (inactive) | – |
| CCSCCOC(=O)C1=C(C)N(C)C(=O)NC1c1cc(OC)ccc1OC (stereo unspecified) | 1.56% [at 0.00035 µM] (inactive) | – |
| Cc1onc(-c2ccccc2Cl)c1C(=O)Nc1ccc(-n2nncc2-c2ccco2)cc1 | 0.344% [at 0.00035 µM] (inactive) | – |
| CCCCN1C(=O)c2ccccc2NC1c1ccc(OC)c(COc2ccc(NC(C)=O)cc2)c1 (stereo unspecified) | – | 20 µM (active) |
| COc1ccc(C2Nc3ccccc3C(=O)N2Cc2ccco2)cc1COc1c(C)cccc1C (stereo unspecified) | 1.67% (inactive) | – |
| COC(=O)C1=C(C)NC(=O)NC1c1cn(-c2ccccc2)nc1-c1cccs1 (stereo unspecified) | -0.246% [at 0.00035 µM] (inactive) | – |
| O=C1c2ccccc2NC(c2cccc(F)c2)N1Cc1ccco1 (stereo unspecified) | 0.392% (inactive) | – |
| COc1ccc(C2Nc3ccccc3C(=O)N2Cc2ccccc2)cc1Oc1ccc(NC(C)=O)cc1 (stereo unspecified) | 7.11% (inactive) | – |
| COc1ccc(C2Nc3ccccc3C(=O)N2c2ccc(Cl)cc2)cc1Cn1cc([N+](=O)[O-])cn1 (stereo unspecified) | 0.476% (inactive) | – |
